PrP 5UTR inh = suppresses PrP 5' UTR mRNA reporter expression; cell-based PrP 5' UTR mRNA reporter, plate reader; inhibition, % (test concentration not listed); 0.35% of 340,000 active; in the data active means inhibition above about 52%; further: 0 = median of the neutral control wells
PrPC TRFRET = inhibitors of human cell surface prion protein PrPC; P04156; TR-FRET read-out; inhibition, % at 13.8 µM; 0.43% of 370,000 active; AID 720596; in the data active means inhibition above about 24%; further: 0% = median of the test wells and 100% = reference compound wells
BJeLR viability = BJeLR cell viability loss; BJeLR (HRASV12) viability, CellTiter-Glo ATP luminescence, 48 h; inhibition, % (concentration not given with the values); 0.17% of 300,000 active; AID 1554; in the data active means inhibition above about 50%; inconclusive means no clear call, values can overlap the other calls
MazEF act = MazEF (E. coli) toxin RNase activation; P0AE70; FAM/BHQ RNA-DNA oligo cleavage fluorescence, 5 h; activation, % at 20 µM; 0.32% of 350,000 active; in the data active means activation above about 50%
Target sequence (P0AE70 whole entry, looked up): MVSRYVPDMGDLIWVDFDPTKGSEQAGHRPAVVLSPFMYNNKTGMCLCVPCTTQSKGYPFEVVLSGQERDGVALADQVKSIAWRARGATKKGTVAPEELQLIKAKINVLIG
PfHsp40 yeast = compounds rescuing yeast from Plasmodium falciparum HSP40 toxicity; S. cerevisiae expressing PfHsp40, growth rescue, ATP luminescence; growth rescue, % at 12.5 µM; 0.68% of 340,000 active; in the data active means growth rescue above about 28%, passing the limit was not always enough; inconclusive means no clear call, values can overlap the other calls;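 further: yeast W303a lacking pdr1 and pdr3 grown in galactose medium; growth measured after three days at 30 °C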
VHR inh abs = DUSP3 (human) phosphatase inhibition; 0.52% of 290,000 active; inhibition, % at 13.3 µM; P51452; recombinant VHR phosphatase, pNPP absorbance; in the data active means inhibition above about 50%
Target sequence (P51452 whole entry, looked up): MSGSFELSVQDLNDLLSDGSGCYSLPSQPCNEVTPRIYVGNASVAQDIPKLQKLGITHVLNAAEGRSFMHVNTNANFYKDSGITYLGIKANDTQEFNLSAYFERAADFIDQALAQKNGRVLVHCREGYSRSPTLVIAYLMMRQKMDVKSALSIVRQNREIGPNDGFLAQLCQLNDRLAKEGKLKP
An asterisk follows results filed as active; ? = inconclusive; . = no result given; + = active, no number. Rows were chosen to be rich in hits. Some 2.1% of all compounds tested hit in one or more screens of this group.

SMILES | PrP 5UTR inh | PrPC TRFRET | BJeLR viability | MazEF act | PfHsp40 yeast | VHR inh abs
Cc1ccc(C(=O)Oc2cc(N)n(S(=O)(=O)c3ccc(F)cc3)n2)cc1 | -20.2 | -4.8 | -0.2 | 67.6* | -0.6 | 0.0
CCOC(=O)/C(=N\Nc1ccc(C(C)=O)cc1)c1csc(Nc2ccccc2)n1 | -38.1 | 2.5 | -6.4 | 56.5* | -0.1 | 11.5
O=C1C(Nc2ccccc2)=C/C(=N/S(=O)(=O)c2cccs2)c2ccccc21 | -73.2 | . | -12.7 | 0.2 | 265.6* | 1.5
COc1ccc(NC(=O)CSc2ccc3nnc(-c4ccccn4)n3n2)cc1OC | -0.1 | 0.0 | -6.7 | 2.2 | -1.4 | 11.0
Cc1cc(NC(=O)CSc2nc(-c3ccccc3Cl)nc3c2c(=O)n(C)c(=O)n3C)no1 | -11.4 | -3.9 | -20.0 | 112.0* | -0.5 | 25.6
Cc1cccc(Nc2nc(N)nc(CCl)n2)c1C | . | 6.0 | 55.8* | 5.6 | . | 8.7
N#C/C(=C/c1ccc(-c2cc(C(=O)O)cc(C(=O)O)c2)o1)c1nc2ccccc2s1 | . | . | -1.2 | . | . | 1.2
CCOCCCNc1nc2c(C)cccn2c(=O)c1/C=C1\SC(=S)N(CC(C)C)C1=O | 0.2 | 2.5 | -19.3 | -427.3 | -1.5 | 41.2
Cc1ccc(F)cc1C(=O)N1CCCC(c2cc(C(=O)Nc3ccccc3Cl)no2)C1 (configuration not stated) | . | 6.0 | . | . | . | .
COc1ccc(-c2noc(CN(C)C(=O)c3ccc4c(c3)OCO4)n2)cc1 | -10.2 | 0.4 | 5.9 | 0.7 | 0.7 | 33.1
Cc1cc(OCC(=O)NNC(=O)c2cccs2)ccc1Br | -16.9 | 1.9 | -2.1 | 1.7 | 0.6 | 25.2
O=C(c1ccc(Cl)cc1)C1CCN(c2ncnc3sccc23)CC1 | . | 11.8 | . | . | . | .
Cc1oc2c(c1C(=O)NCc1cccnc1)C(=O)c1ccccc1C2=O | . | . | 75.9* | 6.7 | . | -10.7
O=CNCCCc1nc2ccccc2n1CCc1ccccc1 | -12.5 | 9.3 | -0.3 | 4.5 | -0.5 | -28.6
COC(/C(=N/O)c1ccc(Cl)cc1)c1ccccc1 (configuration not stated) | -38.7 | 9.6 | -1.0 | -6.3 | 121.7* | 3.0
CCC(=O)Nc1nc2ccccc2n1CCN(C)C | -16.0 | 0.5 | 4.0 | -10.1 | -1.4 | 57.4*
CC(=Cc1cccs1)C(=O)c1ccccc1 | . | 7.0 | . | 3.0 | . | .
Cn1cccc1CN1CCC[C@]2(N[C@H](c3ccc(C(F)(F)F)cc3)[C@@H]3C(=O)N(Cc4ccccc4)C(=O)[C@@H]32)C1=O | . | 1.6 | . | -20.9 | . | .
O=C(NNc1c(Cl)cc(Cl)cc1Cl)c1cccc([N+](=O)[O-])c1 | 9.0 | 5.0 | -2.0 | 12.2 | 191.8* | -3.8
O=C(c1cccnc1)c1ncc(C(F)(F)F)cc1Cl | -29.1 | 3.6 | 14.1 | -4.7 | 0.7 | 27.4
COc1ccc(C2C(C#N)=C(N)N(c3cccnc3)C3=C2C(=O)CCC3)cc1Cn1cc([N+](=O)[O-])cn1 (configuration not stated) | 9.9 | -0.8 | -1.8 | 63.8* | 1.7 | -1.1
O=C(CSc1cccc(C(F)(F)F)c1)NC(=O)c1ccccc1 | -3.8 | 4.7 | 11.9 | -4.3 | 2.6 | 50.8*
Cn1nnc(NC(=S)NC(=O)c2cc(Cl)ccc2Cl)n1 | -3.5 | -8.0 | -1.6 | 14.2 | -0.5 | 3.7
O=C(Cn1c(=O)oc2ccccc21)N1CCCCC1 | -16.8 | -0.7 | -9.0 | 12.5 | -0.9 | -17.9
CN1C/C(=C\c2ccc(N3CCOCC3)cc2)C(=O)/C(=C/c2ccc(N3CCOCC3)cc2)C1 | -29.0 | -1.0 | 0.6 | 56.6* | -0.8 | -4.8
SMILES | PrP 5UTR inh | PrPC TRFRET | BJeLR viability | MazEF act | PfHsp40 yeast | VHR inh abs
CC(=O)C(Sc1ccc2nnc(-c3ccc(F)cc3)n2n1)C(C)=O | -10.5 | -6.7 | 5.2 | 9.0 | -0.5 | 25.2
CCCCC(=O)N(C)c1c(CC)nc2c(OCCC)cccn12 | . | -4.9 | . | . | . | .
O=C(NCC1(N2CCCCC2)CCCCC1)c1ccc(NS(=O)(=O)c2ccccc2)cc1 | -15.9 | -8.4 | -0.8 | 4.2 | -1.6 | .
COc1cc2c(cc1OC)C(C)N(C(=O)c1cc3ccccc3o1)CC2 (configuration not stated) | -7.8 | 5.1 | 4.7 | 2.1 | ? | 50.8*
CC(C)C(C(=O)NCc1ccco1)N(Cc1ccco1)C(=O)CNS(=O)(=O)c1ccccc1 (configuration not stated) | -7.8 | -0.7 | 0.4 | 8.8 | -1.6 | 7.4
CCCCCCCN(C(=O)CCl)c1cccc(C)c1 | -24.0 | 5.7 | 91.9* | -2.6 | -0.5 | -9.7
COc1ccc2c(c1)NC(=O)[C@@]2(CCN1C(=O)c2ccccc2C1=O)c1[nH]c2ccccc2c1CCN1C(=O)c2ccccc2C1=O | . | -11.8 | . | . | . | .
S=C(NCCCN1CCOCC1)Nc1ccc(Cl)cc1Cl | -16.1 | 1.9 | 5.4 | 7.8 | -1.0 | 55.4*
O=C1CCC[C@H]2Cc3nc4cccc(Cl)c4cc3C[C@]23CCCN13 | . | -9.4 | . | . | . | .
N#C/C(=C\c1ccco1)c1nc2ccccc2s1 | -115.1 | -15.8 | 16.1 | 54.5* | 3.1 | 4.3
Cc1cccc(-n2c(/C=C/c3ccc([N+](=O)[O-])o3)nc3ccccc3c2=O)c1 | -13.2 | -5.6 | 42.8 | 90.3* | 0.0 | -4.7
Nc1ccc2nc(CCCCc3nc4ccccc4[nH]3)[nH]c2c1 | -8.0 | 0.7 | -1.0 | -0.6 | -0.4 | 51.5*
CCN(Cc1ccccc1)C(=O)C1C2C=CC3(CN(Cc4ccccc4)C(=O)C13)O2 (configuration not stated) | . | 8.6 | . | . | . | .
Cc1ccc([C@H]2C[C@@H](n3cc(C4CC4)nn3)[C@H](O)CN2CC2CCCCC2)cc1 | . | 3.3 | . | 8.3 | . | .
Cc1cn([C@H]2C[C@H](O)[C@@H](CCC(=O)NCCCn3ccnc3)O2)c(=O)[nH]c1=O | -22.4 | 4.5 | . | 2.6 | -0.5 | .
O=C(NCc1ccccn1)C(=O)NCC1OCCCN1S(=O)(=O)c1ccc(F)cc1 (configuration not stated) | -7.0 | 2.4 | -7.8 | 1.3 | -0.5 | 10.5
Cc1ccc(S(=O)(=O)N(CC(=O)NCc2cccs2)c2ccccc2)cc1 | -18.0 | 0.0 | . | -13.8 | 42.3* | .
Cc1cccc(Nc2nc(N)nc(CCl)n2)c1 | -35.8 | 3.3 | 94.0* | 6.5 | -0.3 | 1.1
CC(=O)Oc1ccc(/C=N/NS(=O)(=O)c2ccc(C)cc2)c(OC(C)=O)c1 | -19.1 | 3.9 | 1.0 | 18.2 | 0.7 | 53.9*
Cc1ccc(NC(=S)N/N=C/c2ccc([N+](=O)[O-])s2)cc1 | -0.9 | -18.3 | -10.3 | 12.9 | 211.2* | 31.5

Compound activity deposited in PubChem BioAssay by several laboratories.
